These results are taken from PubChem BioAssay AID1259421 (Broad Institute, 2018).

“And” between values parts separate entries of the source, which are not always exact repeats. Identical values can stand only once. About 610 (9.5%) of roughly 6,400 compounds were called active. Rule as the data show it: active = activity change below about -70%; inconclusive = no clear call, values can overlap the other calls; inactive = above that. For the sample, actives were picked, then their nearest neighbours and some compounds at random. The source holds several records for some structures; these can differ, active in one and inactive in another. Where a SMILES comes first, the peptide text is derived from it. Bridges are numbered along the chain shown (N, C = ends). [ ]: non-standard residue; d: D form. The star is where a group is joined. ξ: configuration not given here. Heptanoyl(6-Me) = CC(C)CCCCC(=O)*; ξDab = NCCC(N)C(=O)O; ξT = CC(O)C(N)C(=O)O

The assay can be described thus: Toxoplasma gondii ME49Luc growth in HeLa cells, luciferase, no IFN-y, primary screen (AID 1259421). As to conditions: T. gondii ME49Luc in HeLa, 72 h, stronger effect = lower value, concentration not given here.
For the molecule `COc1ccc2nc([S@@](=O)Cc3ncc(C)c(OC)c3C)[nH]c2c1`, the activity change, negative = inhibition is -6.99% (inactive) and 19.3% (inactive).
As for `COc1ccc2c(c1)c1c3n2CCN(C)C3=NCC1`, the figure is 14.7% (inactive).
As for `O=Cc1ccccc1O[C@@H]1O[C@H](CO)[C@H](O)[C@@H](O)[C@H]1O`, the figure is 4.65% (inactive); as for `COC(=O)[C@@H]1CC(=O)O[C@H](C)C/C=C/C=C/[C@H](O)[C@H](C)C[C@H](CC=O)[C@H](OC2O[C@H](C)[C@@H](OC3C[C@@](C)(O)[C@@H](OC(=O)CC(C)C)[C@H](C)O3)[C@H](N(C)C)[C@H]2O)[C@H]1OC` (stereo partly specified), -63.5% (inactive); as for `CCCCCCCCCCCCCCCC[N+](C)(C)CCN(Cc1ccc(OC)cc1)c1ncccn1`, -80.9% (active).
Under `CC(C)CCCCC(=O)NC(CCN)C(=O)NC(C(=O)NC(CCN)C(=O)NC1CCNC(=O)C(C(C)O)NC(=O)C(CCN)NC(=O)C(CCN)NC(=O)[C@H](CC(C)C)NC(=O)[C@@H](CC(C)C)NC(=O)C(CCN)NC1=O)C(C)O` (stereo partly drawn) ({Heptanoyl(6-Me)}-[ξDab][ξT][ξDab][ξDab][ξDab][dL]L[ξDab][ξDab][ξT]; lactam 4-C) stands 5.64% (inactive).
With `COC(=O)Nc1nc2ccc(C(=O)c3cccs3)cc2[nH]1`, the activity change, negative = inhibition was -78.8% (active) and -71.2% (active).
`COC(=O)C1=C(C)NC(C)=C(C(=O)OCCCN2CCC(c3ccccc3)(c3ccccc3)CC2)[C@@H]1c1cccc([N+](=O)[O-])c1`: the activity change, negative = inhibition was -76.4% (active) and -90.4% (active).
With `c1ccc(-c2n[nH]c3c2oc2ccccc23)cc1`, the activity change, negative = inhibition was 129% (inactive) and 2.12% (inactive).
With `O=C(O)c1cc(O)c2c(c1)C(=O)c1cccc(O)c1C2=O`, the activity change, negative = inhibition was 18.1% (inactive).
Consider `CC(=O)NCCc1c(Cc2ccccc2)[nH]c2ccccc12`, for which the activity change, negative = inhibition was -2.39% (inactive).
For `CCOC(=O)[C@H](CCc1ccccc1)N[C@H](C)C(=O)N1C2CCCCC2C[C@H]1C(=O)O` (stereo partly specified), the activity change, negative = inhibition is 14.3% (inactive) and 13.5% (inactive).
Under `O=c1cc(-c2ccc(O)cc2)oc2cc(O)ccc12` stands 22.2% (inactive).
On to `CCc1c2c(nc3ccc(O)cc13)-c1cc3c(c(=O)n1C2)COC(=O)[C@]3(O)CC`, for which the activity change, negative = inhibition was -93.3% (active).
Under `CCOC(=O)N1CSCC1C(=O)O` (stereo unspecified) stands 0.0863% (inactive); under `C[C@H]1CN(C[C@H](Cc2ccccc2)C(=O)NCC(=O)O)CC[C@@]1(C)c1cccc(O)c1`, 4.96% (inactive).
Under `O=C(c1ccc2nccnc2c1)N1CCCCC1` stands 3.08% (inactive).
For the molecule `NC(=O)CCC1NC(=O)C(Cc2ccccc2)NC(=O)C(Cc2ccc(O)cc2)NC(=O)CCSSCC(C(=O)N2CCCC2C(=O)NC(CCCN=C(N)N)C(=O)NCC(N)=O)NC(=O)C(CC(N)=O)NC1=O` (stereo unspecified), the activity change, negative = inhibition was 7.89% (inactive).
Under `COc1ccc(Nc2ncnc3ccc(OC)cc23)cc1` stands 3.66% (inactive) and 3.52% (inactive); under `COc1cc(N2CCC(N)CC2)ccc1Nc1ncc(Cl)c(-c2c[nH]c3ccccc23)n1`, -81% (active).
For `CC(C)c1c(C(=O)Nc2ccccc2)c(-c2ccccc2)c(-c2ccc(F)cc2)n1CC[C@@H](O)C[C@@H](O)CC(=O)O`, the activity change, negative = inhibition is 9.33% (inactive).
Under `Cc1c(Cn2ccnc2)c2ccccc2n1CCC(=O)O` stands 13% (inactive); under `CC(C)C[C@H](NC(=O)[C@@H](Cc1c[nH]c2ccccc12)NC(=O)[C@H](Cc1ccc(O)cc1)NC(=O)[C@H](CO)NC(=O)[C@H](Cc1c[nH]c2ccccc12)NC(=O)[C@H](Cc1cnc[nH]1)NC(=O)[C@@H]1CCC(=O)N1)C(=O)N[C@@H](CCCN=C(N)N)C(=O)N1CCC[C@H]1C(=O)NCC(N)=O`, -22.2% (inactive); under `Clc1ccccc1C(c1ccccc1)(c1ccccc1)n1ccnc1`, -38.2% (inactive) and -91% (active).
Take `C=C1C[C@]23C[C@@]1(O)CC[C@H]2[C@@]12C=C[C@H](O)[C@](C)(C(=O)O1)[C@H]2[C@@H]3C(=O)O`: the activity change, negative = inhibition was 1.78% (inactive).
On to `CCCCCCCCCCCCCCCCCCCCCCCCC(=O)O`, for which the activity change, negative = inhibition was 11.5% (inactive).
Take `CCCCc1oc2ccccc2c1C(=O)c1cc(I)c(OCCN(CC)CC)c(I)c1`: the activity change, negative = inhibition is -58.9% (inactive).
With `O=C(O)c1ccccc1O`, the activity change, negative = inhibition was 10.4% (inactive) and 3.39% (inactive).
Regarding `NC(N)=NCCNS(=O)(=O)c1cccc2cnccc12`, the activity change, negative = inhibition is 0.419% (inactive) and 15.9% (inactive).
As for `c1ccc(COCCCc2cnc[nH]2)cc1`, the figure is -41.7% (inactive) and 17.9% (inactive); as for `COc1ccc(C[C@H](N)C(=O)N[C@@H]2[C@@H](CO)OC(n3cnc4c(N(C)C)ncnc43)[C@@H]2O)cc1` (stereo partly specified), -80.4% (active) and -91% (active); as for `C/C(=C(/CCO)SSCC1CCCO1)N(C=O)Cc1cnc(C)nc1N` (stereo unspecified), 15% (inactive).
As to `CC1=CC(=O)c2ccccc2C1=O`, the activity change, negative = inhibition is 2.88% (inactive) and 20.5% (inactive).
Under `COc1ccc(-c2cc(=O)c3c(O)cc(O[C@@H]4O[C@H](CO[C@H]5O[C@H](C)[C@@H](O)[C@H](O)[C@@H]5O)[C@@H](O)[C@H](O)[C@H]4O)cc3o2)cc1O` stands 14.7% (inactive); under `NC1CCN(c2cccc(Cl)n2)CC1`, 10.9% (inactive) and -8.3% (inactive).
As for `CCN(CC)CCCCC1CCN(CC(=O)N2c3ccccc3C(=O)Nc3cccnc32)CC1`, the figure is 11.7% (inactive) and 11.5% (inactive); as for `CC(=O)NC[C@H]1CN(c2ccc(-c3ccc(CNCc4cn[nH]n4)cc3)c(F)c2)C(=O)O1`, -34.7% (inactive); as for `CCCCNC(=O)c1ccc(Cl)cc1O`, -69.9% (inactive).
Turning to `OCCN1C[C@@H](O)[C@@H](O)C(O)C1CO` (stereo partly specified), the activity change, negative = inhibition is 10.9% (inactive).
`CCCCCCCC/C=C/C(=O)O`: the activity change, negative = inhibition is 1.14% (inactive).
With `COc1cccc2c1C(=O)c1c(O)c3c(c(O)c1C2=O)C[C@@](O)(C(C)=O)C[C@@H]3O[C@H]1C[C@H](N)[C@H](O)[C@H](C)O1`, the activity change, negative = inhibition was -66.8% (inactive) and -6.1% (inactive) and -91.6% (active).
Under `NS(=O)(=O)c1cccc2c1c([N+](=O)[O-])cc1[nH]c(=O)c(=O)[nH]c12` stands 4.26% (inactive) and 1.99% (inactive) and 17.2% (inactive); under `CN(CCOc1ccc(CC(Nc2ccccc2C(=O)c2ccccc2)C(=O)O)cc1)c1ccccn1` (stereo unspecified), 1.37% (inactive); under `CN1N=C(C(N)=O)CCC1=O`, 5.39% (inactive).
In the case of `Cc1cc(/C(=C\Nc2ccc(Cl)cc2)C(=O)Nc2ccc(Cl)cc2)on1`, the activity change, negative = inhibition is 18.7% (inactive).
Regarding `Nc1ccccc1NC(=O)c1ccc(CNc2nccc(-c3cccnc3)n2)cc1`, the activity change, negative = inhibition is -79.8% (active) and -89.7% (active).
Consider `CNC(=O)c1ccc(-c2cnc3ncc(Cc4ccc5ncccc5c4)n3n2)cc1F`, for which the activity change, negative = inhibition is -3.07% (inactive).
Under `C=C1CCC2[C@](C)(CO)[C@H](O)CC[C@@]2(C)[C@@H]1C/C=C1/C(=O)OC[C@H]1O` (stereo partly specified) stands 9.67% (inactive).
For the molecule `COc1ccc([C@@H]2Sc3ccccc3NC(=O)[C@@H]2O)cc1`, the activity change, negative = inhibition was 11.7% (inactive).
Consider `CCCNC(C)C(=O)Nc1ccccc1C` (stereo unspecified), for which the activity change, negative = inhibition is 37.2% (inactive) and -79.6% (active).
Regarding `O=C(O)CCc1nc2ccccc2[nH]1`, the activity change, negative = inhibition is 7.52% (inactive) and 21.6% (inactive).
Take `O/N=C/c1ccc(-c2ccc(O)c(F)c2)c(Cl)c1O`: the activity change, negative = inhibition is -85.3% (active).
As for `C=CC1=C(C(=O)O)N2C(=O)[C@@H](NC(=O)/C(=N/O)c3csc(N)n3)[C@H]2SC1`, the figure is 5.5% (inactive); as for `CCN(CC)CC1CCN(c2ncc3ncnc(Nc4ccc(F)c(Cl)c4)c3n2)CC1`, -13.4% (inactive) and 3.34% (inactive); as for `c1cc(-c2cnn3cc(-c4ccc(N5CCNCC5)cc4)cnc23)c2cccnc2c1`, -84.7% (active).
Under `NC(CSSCC(N)C(=O)O)C(=O)O` (stereo unspecified) stands 13.9% (inactive); under `CCCC[P+](CCCC)(CCCC)Cc1ccc(NC(=O)[C@H](Cc2ccc3ccccc3c2)NC(=NC2CCCCC2)NC2CCCCC2)cc1`, 27% (inactive).
As for `CC(C)(C)C(=O)OCOC(=O)[C@@H]1N2C(=O)[C@@H](N=CN3CCCCCC3)[C@H]2SC1(C)C`, the figure is 2.97% (inactive).
For `O=C(O)Cc1nn(Cc2nc3cc(C(F)(F)F)ccc3s2)c(=O)c2ccccc12`, the activity change, negative = inhibition is 19.5% (inactive).
As for `CCCCOc1c(C(=O)c2c(F)cc(C)cc2F)cnc2n[nH]cc12`, the figure is -88.2% (active); as for `CO/N=C(\N)c1ccc(-c2ccc(-c3ccc(/C(N)=N/OC)cc3)o2)cc1`, 86.4% (inactive); as for `COc1cc2nccc(Oc3ccc(NC(=O)Nc4cc(C)on4)c(Cl)c3)c2cc1OC`, -84.5% (active).
Take `O=C(c1ccc(Nc2nccc(-c3cc4ccccc4s3)n2)cc1)N1CCC(N2CCCC2)CC1`: the activity change, negative = inhibition was -80.6% (active) and -80.3% (active).
Under `O=C(O)[C@H]1CN(CCCP(=O)(O)O)CCN1` stands 4.53% (inactive); under `CC1=C(C(=O)O)N2C(=O)[C@@H](NC(=O)C(N)c3ccc(O)cc3)[C@H]2SC1` (stereo partly specified), 4.06% (inactive); under `Cc1ccc(NC(=O)c2cccc(C(C)(C)C#N)c2)cc1Nc1ccc2ncn(C)c(=O)c2c1`, -3.87% (inactive).
With `OCc1cncc(F)c1`, the activity change, negative = inhibition was 11.3% (inactive).
As for `CCN(CC)CC1CCCCN1CC(=O)N1c2ccccc2C(=O)Nc2cccnc21` (stereo unspecified), the figure is 5.74% (inactive) and 8.21% (inactive); as for `CNC(=O)c1ccccc1Nc1cc(Nc2ccc(N3CCOCC3)cc2OC)ncc1C(F)(F)F`, -46.5% (inactive).
As for `C[C@H](NC(=O)[C@@H](O)c1cc(F)cc(F)c1)C(=O)N[C@@H]1C(=O)N(C)c2ccccc2-c2ccccc21`, the figure is 26.6% (inactive); as for `COc1cc2ncn(-c3cc(OCc4ccccc4C(F)(F)F)c(C(N)=O)s3)c2cc1OC`, -75.1% (active).
Consider `O=c1ccc2ccc(OCCCCN3CCN(c4cccc5sccc45)CC3)cc2[nH]1`, for which the activity change, negative = inhibition was 10.5% (inactive).
For `O=C(CNC(=O)c1ccc(Cl)cc1)NO`, the activity change, negative = inhibition is 36.3% (inactive).
Under `COc1ccc2c3c1OC1CC(O)C=CC31CCN(C)C2` (stereo unspecified) stands 4.76% (inactive); under `CC1O[C@@H](Oc2c(-c3ccc(O)c(O)c3)oc3cc(O)cc(O)c3c2=O)[C@H](O)[C@H](O)[C@H]1O` (stereo partly specified), 5.62% (inactive); under `CCOc1ccc(-n2c([C@@H](C)N(Cc3cccnc3)C(=O)Cc3ccc(OC(F)(F)F)cc3)nc3ncccc3c2=O)cc1`, -0.654% (inactive).
